Assay outcomes as filed in PubChem BioAssay.
This is a sample that favours compounds with a hit; in the whole collection about 4.4% have one here.
TIM10 inh = TIM10 yeast growth inhibition. inhibition, % at 10 µM. S. cerevisiae TIM10 strain growth, BacTiter-Glo luminescence, 24 h. AID 463195. 330,000 compounds, 1.4% hits;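 active = inhibition of 40% or more at the single tested concentration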;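 also: wild-type TIM10 isogenic control strain grown at permissive 25 °C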
PfHsp90 yeast 2 = growth inhibition of yeast expressing Plasmodium Hsp90; AID 504621; inhibition, % at 9.4 µM; S. cerevisiae expressing PfHsp90, BacTiter-Glo ATP, 48 h; yeast lacking PDR1 and PDR3 efflux regulators; 310,000 compounds, 0.32% hits;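 active = every replicate shows inhibition above about 80%, whatever the replicate mean, limit read from the data; inconclusive = mean inhibition reaches the set limit but some replicate falls short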;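 also: 0% = DMSO neutral controls and 100% = 20 µM radicicol positive controls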
tim10-1 inh = inhibits growth of tim10-1 mutant yeast; S. cerevisiae tim10-1 ts strain growth, BacTiter-Glo, 24 h; inhibition, % at 20 µM; 330,000 compounds, 2.2% hits; AID 463190;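 active = inhibition of at least 40%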;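 also: mutant grown at 25 °C; 0% = DMSO wells with yeast and 100% = wells holding no yeast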
SKKanGAS inh = SKKanGAS growth inhibition; inhibition, % at 7.5 µM; AID 1662; 300,000 compounds, 1.3% hits; S. pyogenes SKKanGAS, kanamycin growth, BacTiter-Glo, 6 h;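 active = mean replicate score, as percent of positive control median, at least 50; inconclusive = mean below 50 but one replicate at or above 50; inactive = mean and every replicate below 50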;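 also: strain carries kanamycin resistance gene driven by streptokinase promoter and grows in 40 µg/ml kanamycin; loss of luminescence reflects streptokinase promoter inhibition or plain growth inhibition; 0% = median of DMSO wells and 100% = positive control at its reference dose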
tim23-1 inh = growth inhibitors of tim23-1 mutant yeast. S. cerevisiae tim23-1 growth, BacTiter-Glo luminescence, 24 h. inhibition, % at 20 µM. 330,000 compounds, 1.3% hits. AID 463212;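 active = growth inhibition of the mutant yeast at or above 50%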;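 also: temperature-sensitive mutant grown at 25 °C; plate controls were DMSO-treated mutant yeast for no effect and medium wells lacking yeast for full effect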
Starred values were filed as active, the others as inactive; ? = inconclusive; · = no result shown.

SMILES	TIM10 inh	PfHsp90 yeast 2	tim10-1 inh	SKKanGAS inh	tim23-1 inh
CC(=O)Nc1ccc(S(=O)(=O)N(C)CC(=O)OCC(=O)c2ccc[nH]2)cc1	4	11	4	·	10
Cc1c([N+](=O)[O-])nnn1-c1cc(Cl)cc(Cl)c1	2	-44	9	40	14
CCOC(=O)C1=Nc2ccccc2C1=[N+]=[N-]	-29	122*	14	103*	36
CCOC(=O)C1=C(C)NC(C)=C(C(=O)OCC)C1c1ccc([N+](=O)[O-])s1	9	5	2	51*	11
O=C(c1cnn2c(C(F)(F)F)cc(-c3ccc(F)cc3)nc12)N1CCc2ccccc2C1	13	4	18	62*	33
Cc1cccc(CN2CCCC(C(=O)c3ccc4c5c(cccc35)CC4)C2)n1 (centres undefined)	21	-4	22	65*	15
O=C(Nc1nc(-c2ccccn2)cs1)c1cc2ccccc2o1	21	105*	13	104*	20
CC(C)Cc1csc(NC(=O)C(C)C)c1C(=O)O	7	-19	0	15	15
CCCCCCCC/C=C\CCCCCCCC(=O)NCCO	-2	109*	29	·	12
COc1ccc(/C=N/NC(=O)c2cc3c(OC)ccc(OC)c3[nH]2)cc1O	3	-3	18	-1	14
Cc1ccc(-c2cc(C(=O)Nc3cc(C)ccc3C)[nH]n2)c(O)c1	-4	-83	8	3	-14
Cn1cnc(C(=O)NCc2ccc(CNC(=O)OC(C)(C)C)cc2)c1C(=O)NCc1ccc(CNC(=O)OC(C)(C)C)cc1	0	·	-1	·	1
O=C(N/N=C/c1c[nH]c2ccccc12)c1ccn(Cc2ccc(Cl)cc2Cl)n1	12	-30	14	55*	14
CCCCCCc1cc2cc(S(=O)(=O)c3ccc(Cl)cc3)c(=O)oc2cc1O	13	102*	7	6	9
CCSc1nnc(NC(=O)c2ccccn2)s1	17	-18	32	68*	6
COc1ccc(/C=C/C(=O)NC(=S)NNC(=O)c2ccco2)cc1	0	4	-2	78*	-19
COc1ccc(/C=C/C(=O)NC(=S)NNC(=O)c2c(-c3ccccc3)noc2C)cc1	25	-1	-4	89*	18
CCc1ccccc1NC(=O)C1CCCN(c2nccc(C)n2)C1 (centres undefined)	0	-10	6	-2	6
C[C@@]12C(=O)Nc3ccc(Br)cc3C(=O)N1[C@H]1c3cc(Cl)ccc3OC[C@@H]1[C@@H]2c1ccccc1	27	-137	28	·	37
Cn1nc(C(=O)N2CCN(c3ccccc3F)CC2)c2c1-c1ccccc1S(=O)(=O)C2	9	7	34	0	26
Cc1cnc(C(=O)OC(C(=O)c2c[nH]c3ccccc23)c2ccccc2)cn1 (centres undefined)	8	·	21	1	15
COc1ccccc1OCC(=O)NNC(=S)NC(=O)c1ccco1	9	-15	17	60*	-3
Nc1ccc2nc(-c3cc(Cl)c(N)c(Cl)c3)[nH]c2c1	14	4	14	63*	-3
COc1cccc(C(=O)Nc2nnc(-c3ccc(Cl)cc3)o2)c1	-7	74	13	88*	-26
COc1ccc([C@H]2[C@H](C(=O)C(C)(C)C)N3N=Cc4ccccc4C3C23C(=O)OC(C)(C)OC3=O)cc1 (some centres undefined)	10	5	35	3	15
SMILES	TIM10 inh	PfHsp90 yeast 2	tim10-1 inh	SKKanGAS inh	tim23-1 inh
CCN1CCN(c2cc3c(cc2F)c(=O)c(C(=O)O)cn3C2CC2)CC1	4	13	8	103*	7
CCCCN1C(=O)/C(=C/C=C2\Oc3ccccc3N2CC)SC1=S	·	99*	·	1	·
Cc1cccc(/C=C/C(=O)c2cc(Br)ccc(=O)c2O)c1	1	72	1	90*	0
O=C(Cc1ccc(S(=O)(=O)N2CCCC2)s1)Nc1nc2c(s1)CCCC2	11	·	3	62*	0
O=S(=O)(c1ccccc1)N1CCN=C1SCc1c(F)cccc1Cl	-7	-1	17	64*	30
O=C1CC(N2CCN(c3ccc(F)cc3)CC2)C(=O)N1c1ccc(F)cc1 (centres undefined)	3	-6	1	5	11
Cc1ccc(C)c(C(=O)Nc2nc3ccccc3[nH]2)c1	-10	-30	-17	7	12
Cc1ccc2c(c1)COc1c3ccc(C(=O)N4CCCCC4)cc3nn1-2	21	-10	23	2	27
CC1(C)N=C(SCC(=O)Nc2ccccc2)C(c2ccc(Cl)cc2)=N1	20	18	27	5	26
Cc1ccc2cccc(OCC(=O)Nc3cccc(S(=O)(=O)N4CCCC4)c3)c2n1	26	-15	26	·	28
COc1cc(C(=O)Nn2cnnc2)ccc1OC(F)F	-19	-14	11	-4	12
NC(=O)[C@@H]1CC2(CC(c3cccc(NC(=O)[C@H]4CCC(=O)N4)c3)=NO2)CN1C(=O)COc1ccc(Cl)cc1 (some centres undefined)	-4	5	-2	3	11
O=C(NCC(c1ccco1)N1CCCCC1)c1cccnc1 (centres undefined)	2	17	-18	·	1
CSc1ncccc1C(=O)OCC(=O)c1[nH]c(C)c(C(C)=O)c1C	19	·	17	·	23
O=c1c2ccccc2sn1-c1cc(S(=O)(=O)N2CCOCC2)ccc1N1CCOCC1	7	-32	-1	76*	17
O=C(Nc1cc(Cl)ccc1Cl)c1ccco1	-6	45	9	3	17
CCc1ccc(/C=C(\C#N)C(=O)NC2CCS(=O)(=O)C2)cc1 (centres undefined)	12	-3	22	·	35
Cc1cc(/C=C2\SC(=Nc3ccccc3)NC2=O)c(C)n1-c1ccc(S(N)(=O)=O)cc1	11	-17	21	72*	7
Clc1ccc(Nc2ncnc3c2cnn3-c2ccccc2)cc1	-16	-14	-19	81*	1
COc1ccc(S(=O)(=O)n2nc(OC(=O)c3ccncc3)cc2N)cc1	16	0	23	-2	13
O=C(COc1ccc(Cl)cc1)NCc1nnc(SCC(=O)NC2CCCC2)o1	-14	11	11	-15	-2
Cc1ccc(-n2nnnc2SCC(=O)NC(=O)Nc2ccc3c(c2)OCCO3)cc1	6	-19	13	50*	0
O=C(O)c1cc(/C=C/c2ccc(N3CCOCC3)c([N+](=O)[O-])c2)nc2ccccc12	4	1	10	20	22
CC(C)Nc1cc(C(C)(C)C)nc2c(-c3ccccc3)cnn12	-8	15	-10	89*	9
COc1cccc(C(=O)Nc2cc(C)nn2-c2ccccc2)c1OC	-6	-25	13	-5	29
